In the supplement of paper PMC8975748:
Structures can show the parent of a compound that is named as a salt. ± gives the standard deviation of the averaged measurements.

Assays:
[1] = test system: Saccharomyces cerevisiae BY4741 SeMeCo community; assay: mean cell size (pixel area) (pixels); higher = larger cells; details: 10 µM; 24 h; SM minimal medium
Outline: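 A fluorescent Saccharomyces cerevisiae BY4741 community carrying four plasmids was used, with each plasmid complementing one auxotrophy and bearing a fluorescent marker. An overnight preculture at OD600 = 1.0 was diluted to OD600 = 0.3, and 70 µl went into 384-well plates acoustically predosed with drug (final 10 µM) in SM medium for 24 h. After paraformaldehyde fixation, cells were imaged by automated confocal microscopy and analysed in Harmony, giving the mean cell pixel area per well. Each value is the average of 3 replicates. Same SeMeCo high-content imaging drug screen: Selleck FDA-approved drugs at 10 µM, 24 h in SM medium, 384-well plates, 3 replicates.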

[2] = test system: Saccharomyces cerevisiae BY4741 SeMeCo community; assay: z-score of prototroph abundance vs DMSO median; higher = larger share of this subpopulation than in DMSO controls; details: 10 µM; 24 h; SM minimal medium; subpopulation (auxotrophy): Prototroph
Outline: (§1)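 Scoring was based on each subpopulation's abundance, expressed as a z-score against the vehicle-well median. A Saccharomyces cerevisiae BY4741 community with four plasmids, each restoring one auxotrophy and encoding a distinct fluorescent protein, was pre-grown overnight to OD600 1.0, diluted to 0.3, and added at 70 µl to 384-well plates acoustically predosed with library drugs (10 µM final). It then grew 24 h in minimal SM medium before paraformaldehyde fixation and automated confocal microscopy, with single-auxotroph fluorescent strains setting thresholds and autofluorescence correction.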

[3] = test system: Saccharomyces cerevisiae BY4741 SeMeCo community; assay: z-score of subpopulation abundance vs DMSO median, subpopulation auxotrophic for L; higher = larger share of this subpopulation than in DMSO controls; details: 10 µM; 24 h; SM minimal medium; subpopulation (auxotrophy): L
Outline: as §1

[4] = test system: Saccharomyces cerevisiae BY4741 SeMeCo community; assay: z-score of subpopulation abundance vs DMSO median, subpopulation auxotrophic for U; higher = larger share of this subpopulation than in DMSO controls; details: 10 µM; 24 h; SM minimal medium; subpopulation (auxotrophy): U
Outline: as §1

[5] = test system: Saccharomyces cerevisiae BY4741 SeMeCo community; assay: z-score of subpopulation abundance vs DMSO median, subpopulation auxotrophic for H; higher = larger share of this subpopulation than in DMSO controls; details: 10 µM; 24 h; SM minimal medium; subpopulation (auxotrophy): H
Outline: as §1

[6] = test system: Saccharomyces cerevisiae BY4741 SeMeCo community; assay: z-score of subpopulation abundance vs DMSO median, subpopulation auxotrophic for LU; higher = larger share of this subpopulation than in DMSO controls; details: 10 µM; 24 h; SM minimal medium; subpopulation (auxotrophy): LU
Outline: as §1

[7] = test system: Saccharomyces cerevisiae BY4741 SeMeCo community; assay: z-score of subpopulation abundance vs DMSO median, subpopulation auxotrophic for LM; higher = larger share of this subpopulation than in DMSO controls; details: 10 µM; 24 h; SM minimal medium; subpopulation (auxotrophy): LM
Outline: as §1

[8] = test system: Saccharomyces cerevisiae BY4741 SeMeCo community; assay: z-score of subpopulation abundance vs DMSO median, subpopulation auxotrophic for HM; higher = larger share of this subpopulation than in DMSO controls; details: 10 µM; 24 h; SM minimal medium; subpopulation (auxotrophy): HM
Outline: as §1

[9] = test system: Saccharomyces cerevisiae BY4741 SeMeCo community; assay: z-score of subpopulation abundance vs DMSO median, subpopulation auxotrophic for HU; higher = larger share of this subpopulation than in DMSO controls; details: 10 µM; 24 h; SM minimal medium; subpopulation (auxotrophy): HU
Outline: as §1

[10] = test system: Saccharomyces cerevisiae BY4741 SeMeCo community; assay: z-score of subpopulation abundance vs DMSO median, subpopulation auxotrophic for UM; higher = larger share of this subpopulation than in DMSO controls; details: 10 µM; 24 h; SM minimal medium; subpopulation (auxotrophy): UM
Outline: as §1

[11] = test system: Saccharomyces cerevisiae BY4741 SeMeCo community; assay: z-score of subpopulation abundance vs DMSO median, subpopulation auxotrophic for HL; higher = larger share of this subpopulation than in DMSO controls; details: 10 µM; 24 h; SM minimal medium; subpopulation (auxotrophy): HL
Outline: as §1

[12] = test system: Saccharomyces cerevisiae BY4741 SeMeCo community; assay: z-score of subpopulation abundance vs DMSO median, subpopulation auxotrophic for HLU; higher = larger share of this subpopulation than in DMSO controls; details: 10 µM; 24 h; SM minimal medium; subpopulation (auxotrophy): HLU
Outline: as §1

[13] = test system: Saccharomyces cerevisiae BY4741 SeMeCo community; assay: z-score of subpopulation abundance vs DMSO median, subpopulation auxotrophic for HLM; higher = larger share of this subpopulation than in DMSO controls; details: 10 µM; 24 h; SM minimal medium; subpopulation (auxotrophy): HLM
Outline: as §1

[14] = test system: Saccharomyces cerevisiae BY4741 SeMeCo community; assay: z-score of subpopulation abundance vs DMSO median, subpopulation auxotrophic for HUM; higher = larger share of this subpopulation than in DMSO controls; details: 10 µM; 24 h; SM minimal medium; subpopulation (auxotrophy): HUM
Outline: as §1

[15] = test system: Saccharomyces cerevisiae BY4741 SeMeCo community; assay: z-score of subpopulation abundance vs DMSO median, subpopulation auxotrophic for LUM; higher = larger share of this subpopulation than in DMSO controls; details: 10 µM; 24 h; SM minimal medium; subpopulation (auxotrophy): LUM
Outline: as §1

[16] = test system: Saccharomyces cerevisiae BY4741 SeMeCo community; assay: z-score of subpopulation abundance vs DMSO median, subpopulation auxotrophic for HLUM; higher = larger share of this subpopulation than in DMSO controls; details: 10 µM; 24 h; SM minimal medium; subpopulation (auxotrophy): HLUM
Outline: as §1

[17] = test system: Saccharomyces cerevisiae BY4741 SeMeCo community; assay: z-score of subpopulation abundance vs DMSO median, subpopulation auxotrophic for M; higher = larger share of this subpopulation than in DMSO controls; details: 10 µM; 24 h; SM minimal medium; subpopulation (auxotrophy): M
Outline: as §1

| SMILES | mean cell size [1] | z-score of prototroph abundance [2] | z-score of subpopulation abundance [3] | z-score of subpopulation abundance [4] | z-score of subpopulation abundance [5] | z-score of subpopulation abundance [6] | z-score of subpopulation abundance [7] | z-score of subpopulation abundance [8] | z-score of subpopulation abundance [9] | z-score of subpopulation abundance [10] | z-score of subpopulation abundance [11] | z-score of subpopulation abundance [12] | z-score of subpopulation abundance [13] | z-score of subpopulation abundance [14] | z-score of subpopulation abundance [15] | z-score of subpopulation abundance [16] | z-score of subpopulation abundance [17] |
| --- | --- | --- | --- | --- | --- | --- | --- | --- | --- | --- | --- | --- | --- | --- | --- | --- | --- |
| CCN(CC)CC#CCOC(=O)C(O)(c1ccccc1)C1CCCCC1 (centres undefined) [Oxybutynin chloride] | 12.57 ± 0.03 | 1.15 | -0.83 | -0.51 | -0.41 | -1.2 | -0.32 | 0.06 | -0.4 | -1.11 | -0.93 | -0.57 | -0.24 | -0.97 | -0.46 | -0.26 |  |
| COc1cc2c(cc1OC)[C@@H]1Cc3ccc(OC)c(OC)c3CN1CC2 [Rotundine] | 12.5 ± 0.15 | -0.12 | -0.28 | 0.7 | 0.05 | 0.16 | -0.15 | -0.02 | 0.17 | -0.01 | 0.52 | 0.67 | -0.41 | 0.14 | -0.04 | 0.13 |  |
| C=C[C@H]1CN2CC[C@H]1C[C@@H]2[C@@H](O)c1ccnc2ccc(OC)cc12 [Quinidine sulfate] | 12.4 ± 0.13 | -1.18 |  |  | 0.89 |  | 2.28 | 1.23 | -0.47 | 0.08 | 1.36 | 1.39 | 1.12 | 0.61 | 1.53 | 2.36 | 1.1 |
| O=C(c1ccc(OCCN2CCCCC2)cc1)c1c(-c2ccc(O)cc2)sc2cc(O)ccc12 [Raloxifene] | 12.3 ± 0.38 | 0.7 |  | -1.73 | 1.48 |  | 0.49 | 0.02 | -1.39 | -1.32 | 0.96 | 0.52 | 0.78 | -0.2 | -0.37 | 0.09 | -0.22 |
| CC[C@@]1(O)C(=O)OCc2c1cc1n(c2=O)Cc2cc3cc(O)ccc3nc2-1 [Hydroxy Camptothecine] | 12.5 ± 0.14 | 1.27 | 2.31 | -5.21 | 3.18 |  |  | 3.39 | -4.32 |  | 2.22 | -1.2 |  |  | -1.35 | 0.8 | 3.88 |
| CC(Cc1ccc(O)c(O)c1)C(C)Cc1ccc(O)c(O)c1 (centres undefined) [Nordihydroguaiaretic acid (NDGA)] | 12.5 ± 0.17 | 0.67 | 0.06 | -0.02 | -1.01 | -0.29 | 0.02 | -0.39 | -0.76 | -0.5 | -0.39 | 0.33 | -0.39 | -0.77 | 0.39 | -0.44 |  |
